Laboratory results reported in PubChem BioAssay.
Inconclusive results are not listed. Activity calls are given as the source filed them. Unless noted, cut-off not given; nearly all actives show AC50 up to about 26 µM.

Legend:
[1] = growth inhibition of DIPG glioma cells, dose response, cell-based, SU-DIPG-XVII, MIPE5.0, CellTiter-Glo, qHTS (AID 1347060); details: SU-DIPG-XVII viability, CellTiter-Glo ATP luminescence;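 on AC50: cells exposed to compound for 48 hours before viability readout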
[2] = growth inhibition of DIPG glioma cells, dose response, cell-based, SU-DIPG-XIII, MIPE5.0, CellTiter-Glo, qHTS (AID 1347064; cut-off not given, nearly all actives have AC50 up to about 23 µM;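 on AC50: cells exposed to compound for 48 hours before the viability read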); details: SU-DIPG-XIII viability, CellTiter-Glo ATP luminescence
[3] = viability loss in pontine glioma line – cell-based, SU-DIPG-XXV, MIPE5.0, CellTiter-Glo, qHTS, dose response (AID 1347065); details: CellTiter-Glo ATP luminescence;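 further: cells exposed to compound for 48 hours before ATP readout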
[4] = SU-DIPG-XXV glioma cell viability, MIPE5.0 library, qHTS (AID 1347068; cut-off not given, nearly all actives have IC50 up to about 30 µM;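 on IC50: cells exposed to compound for 48 hours before viability readout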)
[5] = sensitizers of A549 cells to miR-34 induction, primary screen, imaging, A549 dox-inducible miR-34, nuclei and caspase counts (AID 1347080;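 active means compounds whose cell count with miR-34 switched on is under 0.7 times the count with it off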); details: A549 miR-34 inducible, Hoechst nuclei count, 48 h
[6] = survival rescue of mitochondrial mutant cells in low glucose, primary screen, MELAS cybrids, Rieske KO mouse fibroblasts, CellTiter-Glo (AID 1508586;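 active means mean z-score across replicates of 1.96 or higher in either the MELAS or the Rieske mutant cell line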;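 further: z relative to plate mean and SD of compound and empty wells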)
[7] = JHH-DIPG-1 glioma cell viability, MIPE5.0 library, CellTiter-Glo luminescence, qHTS (AID 1347067); details: JHH-DIPG-1 glioma viability, CellTiter-Glo ATP luminescence;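 further: cells exposed to compound for 48 hours before readout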
[8] = ovarian cancer cell viability with rucaparib, profiling panel, oncology-focused library, rucaparib conditional (AID 1508598;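 active means normalized viability below 100% at a tested concentration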); details: patient-derived ovarian cancer cells, CellTiter-Glo viability, 144 h, stronger effect = lower value
[9] = stronger effect = lower value, cell number ratio, induced over uninduced
[10] = measured here: relative caspase fold change +Dox/-Dox
[11] = measured here: total cells with miR-34 induction, stronger effect = lower value
[12] = measured here: total cells without miR-34 induction
[13] = MELAS cybrid survival, CellTiter-Glo 48 h, stronger effect = higher value
[14] = Rieske KO mouse fibroblast survival, CellTiter-Glo 72 h

Cc1nc(NC(=O)N2CCCC2C(N)=O)sc1-c1ccnc(C(C)(C)C(F)(F)F)c1 (stereo not drawn)
-0.201: z-score [6, 14]
active: AC50 [1] 5.25 µM | AC50 [2] 2.63 µM | AC50 [3] 2.35 µM | IC50 [4] 13.2 µM
0.696: fold change [5, 10]
5770: cell count [5, 11]
6170: cell count [5, 12]
inactive: fold change [5, 9] 0.937 | z-score [6, 13] -0.255

O=C(Nc1ccc(-c2ccnc(Nc3ccc(N4CCOCC4)cc3)n2)cc1)C1CCCN1 (stereo not drawn)
inactive: outcome [4] | fold change [5, 9] 0.711 | z-score [6, 13] -0.234
5090: cell count [5, 11]
0.977: fold change [5, 10]
-0.152: z-score [6, 14]
7160: cell count [5, 12]
active: AC50 [1] 18.6 µM | AC50 [2] 18.6 µM | AC50 [3] 16.6 µM

CN1CCN(c2ncc(-c3cc(Cl)cc(Cl)c3Cl)c(N)n2)CC1
inactive: outcome [1] | outcome [2] | outcome [7] | outcome [4]

Cn1cc(-c2nc(N[C@@H]3CCCC[C@@H]3N)c(F)c3c2C(=O)NC3)cn1
inactive: outcome [1] | outcome [2] | outcome [7] | outcome [4]

C[C@H](NC(=O)C(=O)Nc1ccccc1C(C)(C)C)C(=O)N[C@@H](CC(=O)O)C(=O)COc1c(F)c(F)cc(F)c1F
inactive: outcome [1] | outcome [4]
active: AC50 [2] 16.6 µM | AC50 [7] 2.95 µM

c1cc(-c2cnn3cc(-c4ccc(N5CCNCC5)cc4)cnc23)c2cccnc2c1
216: cell count [5, 11]
active: AC50 [1] 7.42 µM | AC50 [2] 6.61 µM | AC50 [3] 7.42 µM | IC50 [4] 9.34 µM
inactive: fold change [5, 9] 1.02 | z-score [6, 13] 1.7
0.321: fold change [5, 10]
0.379: z-score [6, 14]
212: cell count [5, 12]

C[C@@H]1O[C@@H](O[C@@H]2\C=C/C=C\C=C/C=C\C[C@H](C)OC(=O)/C=C\[C@H]3O[C@@H]3C[C@H](O)C[C@]3(O)C[C@@H](O)[C@@H](C(=O)O)[C@H](C2)O3)[C@H](O)[C@H](N)[C@@H]1O
inactive: outcome [1] | outcome [2] | outcome [7] | outcome [4]

O=C(O)c1ccc(O)c2ncccc12
active: AC50 [2] 20.9 µM | viability ([8]; at 0.000305 µM, OCI-P5x cells, with rucaparib 20 µM, 100% = cells with rucaparib alone) 94.2% | viability ([8]; at 0.000305 µM, OCI-P5x cells, without rucaparib) 89.3% | viability ([8]; at 0.00122 µM, OCI-P5x cells, without rucaparib) 97.9% | viability ([8]; at 0.00488 µM, OCI-P5x cells, without rucaparib) 98.1% | viability ([8]; at 0.0781 µM, OCI-P5x cells, with rucaparib 20 µM, 100% = cells with rucaparib alone) 98.2% | viability ([8]; at 0.313 µM, OCI-P5x cells, with rucaparib 20 µM, 100% = cells with rucaparib alone) 96.3% | viability ([8]; at 1.25 µM, OCI-P5x cells, with rucaparib 20 µM, 100% = cells with rucaparib alone) 98.5%
inactive: outcome [1] | outcome [3] | outcome [4] | fold change [5, 9] 0.933 | z-score [6, 13] -0.339 | viability ([8]; at 0.000305 µM, OCI-C5x cells, with rucaparib 10 µM, 100% = cells with rucaparib alone) 112% | viability ([8]; at 0.000305 µM, OCI-C5x cells, without rucaparib) 117% | viability ([8]; at 0.00122 µM, OCI-C5x cells, with rucaparib 10 µM, 100% = cells with rucaparib alone) 120% | viability ([8]; at 0.00122 µM, OCI-C5x cells, without rucaparib) 123% | viability ([8]; at 0.00122 µM, OCI-P5x cells, with rucaparib 20 µM, 100% = cells with rucaparib alone) 101% | viability ([8]; at 0.00488 µM, OCI-C5x cells, with rucaparib 10 µM, 100% = cells with rucaparib alone) 120% | viability ([8]; at 0.00488 µM, OCI-C5x cells, without rucaparib) 116% | viability ([8]; at 0.00488 µM, OCI-P5x cells, with rucaparib 20 µM, 100% = cells with rucaparib alone) 103% | viability ([8]; at 0.0195 µM, OCI-C5x cells, with rucaparib 10 µM, 100% = cells with rucaparib alone) 127% | viability ([8]; at 0.0195 µM, OCI-C5x cells, without rucaparib) 113% | viability ([8]; at 0.0195 µM, OCI-P5x cells, with rucaparib 20 µM, 100% = cells with rucaparib alone) 100% | viability ([8]; at 0.0195 µM, OCI-P5x cells, without rucaparib) 105% | viability ([8]; at 0.0781 µM, OCI-C5x cells, with rucaparib 10 µM, 100% = cells with rucaparib alone) 112% | viability ([8]; at 0.0781 µM, OCI-C5x cells, without rucaparib) 120% | viability ([8]; at 0.0781 µM, OCI-P5x cells, without rucaparib) 103% | viability ([8]; at 0.313 µM, OCI-C5x cells, with rucaparib 10 µM, 100% = cells with rucaparib alone) 108% | viability ([8]; at 0.313 µM, OCI-C5x cells, without rucaparib) 121% | viability ([8]; at 0.313 µM, OCI-P5x cells, without rucaparib) 102% | viability ([8]; at 1.25 µM, OCI-C5x cells, with rucaparib 10 µM, 100% = cells with rucaparib alone) 110% | viability ([8]; at 1.25 µM, OCI-C5x cells, without rucaparib) 115% | viability ([8]; at 1.25 µM, OCI-P5x cells, without rucaparib) 106% | viability ([8]; at 5 µM, OCI-C5x cells, with rucaparib 10 µM, 100% = cells with rucaparib alone) 115% | viability ([8]; at 5 µM, OCI-C5x cells, without rucaparib) 122% | viability ([8]; at 5 µM, OCI-P5x cells, with rucaparib 20 µM, 100% = cells with rucaparib alone) 111% | viability ([8]; at 5 µM, OCI-P5x cells, without rucaparib) 111%
0.0902: z-score [6, 14]
0.445: fold change [5, 10]
8640: cell count [5, 11]
9260: cell count [5, 12]

CC(C)=CCC[C@](C)(O[C@@H]1O[C@H](CO[C@@H]2O[C@H](CO)[C@@H](O)[C@H](O)[C@H]2O)[C@@H](O)[C@H](O)[C@H]1O)[C@H]1CC[C@]2(C)[C@@H]1[C@H](O)C[C@@H]1[C@@]3(C)CC[C@H](O[C@@H]4O[C@H](CO)[C@@H](O)[C@H](O)[C@H]4O[C@@H]4O[C@H](CO)[C@@H](O)[C@H](O)[C@H]4O)C(C)(C)[C@@H]3CC[C@]12C
inactive: outcome [1] | outcome [2] | outcome [7] | outcome [4]

CN[C@@H](C)C(=O)N[C@@H]1C(=O)N(Cc2c(C)ccc3ccccc23)c2ccc(C#N)cc2N(C(C)=O)[C@H]1C
inactive: outcome [1] | outcome [2] | outcome [7] | outcome [4]

CN1C(N)=N[C@](C)(c2cc(NC(=O)c3ccc(F)cn3)ccc2F)CS1(=O)=O
inactive: outcome [1] | outcome [2] | outcome [7] | outcome [4]

CC(C)NC(=O)N1CC[C@H](N=C2Nc3cc(F)ccc3N(CC(F)F)c3ccc(Cl)cc32)C1
inactive: outcome [1] | outcome [2] | outcome [7] | outcome [4]

CC(=O)Nc1ccc(C(=O)NC(C)(C)C)cc1
inactive: outcome [1] | outcome [2] | outcome [7]

CCN(c1cc(C#CCN2CCOCC2)cc(C(=O)NCc2c(C)cc(C)[nH]c2=O)c1C)C1CCC(N(C)CCOC)CC1 (stereo not drawn)
inactive: outcome [1] | outcome [2] | outcome [7] | outcome [4]

CN1CCN(c2ccc(-c3cccc(CN4CCOCC4)c3)cc2NC(=O)c2c[nH]c(=O)cc2C(F)(F)F)CC1
inactive: outcome [1] | outcome [2] | outcome [3] | outcome [4]

CN(C)c1cccc(-c2c3c(=O)n(-c4ccccc4Cl)[nH]c3cc(=O)n2C)c1
inactive: outcome [1] | outcome [2] | outcome [7] | outcome [4]

O=C(Nc1ccc2c(=O)cc(-c3nn[nH]n3)oc2c1)c1ccc(OCCCCc2ccccc2)cc1
-0.277: z-score [6, 14]
inactive: outcome [1] | outcome [2] | outcome [3] | outcome [4] | fold change [5, 9] 0.988 | z-score [6, 13] -0.481
0.807: fold change [5, 10]
7840: cell count [5, 12]
7750: cell count [5, 11]

CS(=O)(=O)c1ccc([C@@H](CC2CCCC2)C(=O)Nc2nccs2)cc1
inactive: outcome [1] | outcome [2] | outcome [7]
active: IC50 [4] 13.2 µM
